# Measured values published in PubChem BioAssay (EPA / NIEHS).
# Several values for one entry are separate records, joined by “and”; a condition that tells them apart may be missing. Identical values can stand only once. More than one record can exist for a structure, and the calls need not agree. Activity calls are given as the source filed them. How the source made its calls: active means hit-call score of the fitted dose curve at least 0.9, where 1 is the maximum; inactive means score below 0.9.
# Read-out: not listed separately
# Assay: BSK_BT_PBMCCytotoxicity: PBMC Cytotoxicity Assessment in the BioMAP Diversity Plus: BT Assay (AID 2284225);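 further: PBMC viability measured by Alamar Blue dye reduction fluorescence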
# Settings: primary human B cells with PBMC
# Summary of the method: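 75,000 cells/well; cpd 1 h → SEB + TSST-1 (20 ng/mL final each) → 90 h → Alamar Blue 6 h → fluor. 546/580 nm. DMSO = neg. control/baseline.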
Structure (SMILES),outcome,AC50
O=C(NO)c1ccccc1,inactive,
COc1cccc(O)c1,inactive,
C=CC(=C)CC/C=C(\C)CCC=C(C)C,inactive,
O=P(O)(O)CCC(F)(F)C(F)(F)C(F)(F)C(F)(F)C(F)(F)C(F)(F)C(F)(F)C(F)(F)F,inactive,
Clc1ccc(Nc2nnc(Cc3ccncc3)c3ccccc23)cc1,inactive,
COCN(COC)c1nc(N(COC)COC)nc(N(COC)COC)n1,inactive,
Cc1ccc(N=Nc2c(O)ccc3ccccc23)c(C)c1,inactive,
CC(C)(C)c1ccc(O)c(O)c1,,25.2 µM (active)
C=COC(=O)C(C)(C)CCCCCC,inactive,
O=C(O)CCC(F)(F)C(F)(F)C(F)(F)C(F)(F)C(F)(F)F,inactive,
C[C@]12CC[C@@H]3c4ccc(O)cc4CC[C@H]3[C@@H]1C[C@@H](O)[C@@H]2O,inactive,
O=C(O)C(F)(F)OC(F)(F)C(F)(F)OC(F)(F)C(F)(F)OC(F)(F)C(F)(F)C(F)(F)C(F)(F)F,inactive,
CN(C)c1ccc(C(=C2C=CC(=[N+](C)C)C=C2)c2ccccc2)cc1,,0.993 µM (active)
O=C1c2ccc(O)c(O)c2C(=O)c2c(O)ccc(O)c21,inactive,
NC(=NCCCCCCN=C(N)/N=C(\N)Nc1ccc(Cl)cc1)/N=C(\N)Nc1ccc(Cl)cc1,,13.7 µM (active)
C=CC(=O)OCCC(F)(F)C(F)(F)C(F)(F)C(F)(F)C(F)(F)C(F)(F)C(F)(F)C(F)(F)F,inactive,
O=C1OC2(c3ccccc31)c1cc(I)c(O)c(I)c1Oc1c2cc(I)c(O)c1I,inactive,
Oc1cc2ccccc2cc1O,inactive,
C=CC(C)(CCC=C(C)C)OC(C)=O (stereo not given),inactive,
Cc1ccc(C(=O)c2ccccc2)cc1,inactive,
COc1cc(OC)nc(NC(=O)NS(=O)(=O)Nc2ccccc2C(=O)N(C)C)n1,inactive,
CC1=NN(c2ccccc2)C(=O)C1,inactive,

# Read-out: Secreted IgG (sIgG), gene 3500
# Assay: BSK_BT_sIgG: BioMAP Diversity Plus: BT Assay for Secreted IgG (sIgG) Biomarker Activity (AID 2284226)
# Settings: primary human B cells with PBMC
# Summary of the method: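 B cells co-cultured with PBMC were dosed with chemical and secreted IgG quantified by ELISA at 24 h. Activity was fitted in the positive direction relative to DMSO as negative control and baseline.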
Structure (SMILES),outcome,AC50
O=C(NO)c1ccccc1,inactive,
COc1cccc(O)c1,inactive,
C=CC(=C)CC/C=C(\C)CCC=C(C)C,inactive,
O=P(O)(O)CCC(F)(F)C(F)(F)C(F)(F)C(F)(F)C(F)(F)C(F)(F)C(F)(F)C(F)(F)F,inactive,
Clc1ccc(Nc2nnc(Cc3ccncc3)c3ccccc23)cc1,,6.52 µM (active)
COCN(COC)c1nc(N(COC)COC)nc(N(COC)COC)n1,inactive,
Cc1ccc(N=Nc2c(O)ccc3ccccc23)c(C)c1,,10 µM (active)
CC(C)(C)c1ccc(O)c(O)c1,,31.4 µM (active)
C=COC(=O)C(C)(C)CCCCCC,inactive,
O=C(O)CCC(F)(F)C(F)(F)C(F)(F)C(F)(F)C(F)(F)F,inactive,30 µM (active)
C[C@]12CC[C@@H]3c4ccc(O)cc4CC[C@H]3[C@@H]1C[C@@H](O)[C@@H]2O,inactive,
O=C(O)C(F)(F)OC(F)(F)C(F)(F)OC(F)(F)C(F)(F)OC(F)(F)C(F)(F)C(F)(F)C(F)(F)F,,42.5 µM (active) and 34.9 µM (active)
CN(C)c1ccc(C(=C2C=CC(=[N+](C)C)C=C2)c2ccccc2)cc1,,0.227 µM (active)
O=C1c2ccc(O)c(O)c2C(=O)c2c(O)ccc(O)c21,inactive,
NC(=NCCCCCCN=C(N)/N=C(\N)Nc1ccc(Cl)cc1)/N=C(\N)Nc1ccc(Cl)cc1,,2.87 µM (active)
C=CC(=O)OCCC(F)(F)C(F)(F)C(F)(F)C(F)(F)C(F)(F)C(F)(F)C(F)(F)C(F)(F)F,inactive,
O=C1OC2(c3ccccc31)c1cc(I)c(O)c(I)c1Oc1c2cc(I)c(O)c1I,inactive,
Oc1cc2ccccc2cc1O,inactive,
C=CC(C)(CCC=C(C)C)OC(C)=O (stereo not given),inactive,
Cc1ccc(C(=O)c2ccccc2)cc1,inactive,
COc1cc(OC)nc(NC(=O)NS(=O)(=O)Nc2ccccc2C(=O)N(C)C)n1,inactive,
CC1=NN(c2ccccc2)C(=O)C1,inactive,
